# Assays:
# Settings in all cases: concentration: 1 μM, replicates: in singlicate; n = 1
# NEK4 = system: NEK4
# NEK5 = system: NEK5
# NEK6 = system: NEK6
# NEK7 = system: NEK7
# NEK9 = system: NEK9
# NIK = system: T1, NIK
# T1 construct: gene MAP3K14
# NIM1 = system: T2, NIM1
# T2 construct: gene MGC42105
# NLK = system: NLK
# OSR1 = system: T3, OSR1
# T3 construct: gene OXSR1
# PAK1 = system: PAK1
# PAK2 = system: PAK2
# PAK3 = system: PAK3
# PAK4 = system: PAK4
# PAK6 = system: PAK6
# PAK7 = system: PAK7
# PCTK1 = system: T4, PCTK1
# T4 construct: gene CDK16
# PCTK2 = system: T5, PCTK2
# T5 construct: gene CDK17
# PCTK3 = system: T6, PCTK3
# T6 construct: gene CDK18
# PDGFRA = system: PDGFRA
# PDGFRB = system: PDGFRB
# 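Also: KINOMEscan kinase panel screen.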
Compound,%Inh (NEK4),%Inh (NEK5),%Inh (NEK6),%Inh (NEK7),%Inh (NEK9),%Inh (NIK),%Inh (NIM1),%Inh (NLK),%Inh (OSR1),%Inh (PAK1),%Inh (PAK2),%Inh (PAK3),%Inh (PAK4),%Inh (PAK6),%Inh (PAK7),%Inh (PCTK1),%Inh (PCTK2),%Inh (PCTK3),%Inh (PDGFRA),%Inh (PDGFRB)
Cn1c(=O)c(F)c(Nc2ccc(I)cc2F)c2c(=O)n(OC[C@H](O)CO)cnc21,0%,4%,30%,0%,0%,0%,0%,0%,0%,0%,7%,1%,8%,20%,0%,0%,11%,5%,0%,11%
Cc1ccccc1COc1cc(-n2cnc3cc(Cl)ccc32)sc1C(N)=O [GW813349],0%,6%,0%,4%,0%,9%,5%,0%,0%,0%,0%,0%,0%,1%,0%,15%,0%,0%,1%,0%
COc1cc2ncn(-c3cc(OCc4ccc(S(C)(=O)=O)cc4)c(C(N)=O)s3)c2cc1OC [GW869979],14%,20%,1%,0%,0%,7%,45%,4%,25%,0%,0%,0%,0%,0%,0%,19%,0%,26%,30%,11%
Cc1cccc(-c2nc(Nc3ccc4c(cnn4C)c3)c3ccccc3n2)n1 [GW876731],0%,49%,12%,2%,5%,11%,16%,25%,0%,6%,33%,0%,17%,14%,0%,0%,0%,11%,9%,1%
COc1cccc(C2=C(Nc3cccc(C(=O)O)c3)C(=O)NC2=O)c1 [SB-390770],0%,14%,1%,0%,9%,0%,0%,8%,16%,0%,0%,25%,0%,0%,0%,0%,0%,0%,3%,0%
CC(C)(C)c1ccc(C(=O)Nc2cn3cc(-c4ccccc4)ccc3n2)cc1,0%,0%,0%,0%,0%,0%,19%,0%,0%,0%,0%,8%,1%,0%,6%,0%,0%,0%,41%,93%
COc1cccc(-n2cnc3c(N)ncnc32)c1 [SKF-97416],0%,8%,8%,0%,0%,27%,61%,0%,24%,20%,53%,0%,18%,18%,1%,15%,0%,6%,42%,4%
CCn1c(-c2ccoc2)nc2cnccc21 [SB-733887],22%,4%,5%,0%,0%,21%,11%,7%,9%,12%,19%,0%,0%,0%,0%,9%,0%,1%,63%,9%
COc1ccc(Nc2nccc(N3CCC(NS(=O)(=O)c4ccc(NC(C)=O)cc4)C3)n2)cc1 (centres unmarked) [GSK1379729],3%,33%,11%,3%,5%,17%,11%,13%,20%,6%,0%,7%,0%,0%,0%,0%,0%,6%,23%,15%
Cc1ccc(Oc2ccc(Nc3ncnc4cc[nH]c34)cc2C)cn1,3%,0%,17%,10%,5%,0%,58%,0%,0%,37%,37%,4%,25%,27%,0%,0%,8%,2%,49%,21%
